The results in this text go back to PubChem BioAssay AID1240 (Sanford-Burnham Center for Chemical Genomics, 2008).

Each structure is given as a SMILES string. The whole screen tested about 50,000 compounds, of which about 800 (1.6%) showed an effect of 50% or more. The full list was thinned out, with strong results kept by preference.

For the test, the target named is Bcl-2-like protein 10 (Homo sapiens) (UniProt Q9HD36). Description: TR3 peptide-Bcl-B binding displacers, biochemical primary FP assay, phenotype converters (AID 1240).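 Note: 0% = Bcl-B with tracer peptide and DMSO and 100% = tracer peptide lacking Bcl-B.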 Conditions: GST-Bcl-B / FITC-TR3 peptide fluorescence polarization; stronger effect = higher value; compound at 3.75 mg/L. Background: Polarisation of emitted light reports the rotation of a fluorescent probe.
Bcl-2-like protein 10 (Homo sapiens), sequence (Q9HD36 whole entry, looked up): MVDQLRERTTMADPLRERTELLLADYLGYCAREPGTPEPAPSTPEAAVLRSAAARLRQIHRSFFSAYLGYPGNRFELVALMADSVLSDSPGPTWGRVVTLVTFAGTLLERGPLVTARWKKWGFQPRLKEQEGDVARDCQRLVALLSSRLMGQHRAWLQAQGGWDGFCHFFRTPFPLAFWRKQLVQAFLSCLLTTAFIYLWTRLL
As to `Clc1ccccc1COc1cccc(/C=N/Nc2nc(N3CCOCC3)nc(N3CCOCC3)n2)c1`, the displacement turned out to be 2.6%.
`O=C(N/N=C/c1cccnc1)c1cc(-c2ccc3ccccc3c2)n[nH]1`: the displacement worked out at -3.8%.
Turning to `CC1CC(C)CN(C(=O)c2ccc(Cl)cc2Cl)C1` (centres undefined), the displacement is -3.8%.
As for `Cc1ccc(/C=C/C(=O)Nc2cccc3ccccc23)o1`, the figure is -7.3%; as for `COc1cc(-c2ccccc2)nc(N)n1`, -5.4%.
Turning to `O=C(c1ccc(Cl)cc1Cl)N1CCN(c2nc3ccc([N+](=O)[O-])cc3s2)CC1`, the displacement worked out at 100%.
With `COc1ccc(OC)c(N=Cc2c(O)n(-c3ccccc3C)c(=O)[nH]c2=O)c1`, the displacement worked out at 7.3%.
Turning to `O=C(O)/C=C\C(=O)Nc1ccccc1SC(F)(F)F`, the displacement turned out to be 9.3%.
As for `Cc1ccc(N2C(=O)NC(=O)/C(=C\c3ccc(C)s3)C2=O)cc1`, the figure is 13.4%; as for `Cc1ccc(N2NC(=O)/C(=C/C=C/c3ccccc3)C2=O)cc1C`, 8.4%.
Consider `Cc1ccc(C2C(C(=O)c3cccs3)=C(O)C(=O)N2c2nncs2)cc1` (centres undefined), for which the displacement was 121%.
Turning to `O=C1/C(=C/c2ccc(Br)cc2)SC(=S)N1Cc1ccco1`, the displacement was 104%.
Consider `COc1ccc(C2CC(=O)C3=C(C2)Nc2ccccc2NC3c2ccc(NC(C)=O)cc2)cc1OC` (centres undefined), for which the displacement is -4.9%.
As for `O=C(Nc1ccc(S(=O)(=O)N2CCc3ccccc32)cc1)c1ccc(Cl)cc1`, the displacement was 0.8%.
`O=C(N1CCCCC1)C12CC3CCC(CC(C3)C1)C2`: the displacement is 6.3%.
As for `NS(=O)(=O)c1cccc(NC(=O)c2cccs2)c1`, the figure is 1.4%; as for `CCOC(=O)c1ccc(N2C(=O)NC(=O)/C(=C/c3ccc(OC)c(OC)c3)C2=O)cc1`, -4.2%.
Consider `CCOC(=O)C(C(=O)OCC)C(C(=O)OCC)(C(=O)OCC)C(C(=O)OCC)C(=O)OCC`, for which the displacement amounted to 2.1%.
Next, `COC(=O)c1ccc(/C=c2\sc3nc(-c4ccc(C)cc4)nn3c2=O)cc1`: 10.7%; `O=C1NC(=O)N(c2ccc(Cl)cc2)C(=O)/C1=C/c1ccc(-c2ccc(Cl)cc2[N+](=O)[O-])o1`: 10.6%; `COc1cc(/C=N/NC(=O)/C(=C\C=C\c2ccccc2)NC(=O)c2ccccc2)cc(OC)c1O`: -2.3%.
Next, `CCC(=O)Nc1nc(C23CC4CC(CC(C4)C2)C3)c(C)s1`: -2.7%; `Cc1ccc(COc2c(Br)cc(/C=C(\C#N)c3nn(-c4ccccc4)c(N)c3C#N)cc2Br)cc1`: 11.2%.
As for `CCOc1ccc(/C=C2/SC(=S)N(CN3CCOCC3)C2=O)cc1`, the figure is 8.8%; as for `O=C(Nc1ccccc1C(=O)O)c1ccc(N2C(=O)C3C4C=CC(C4)C3C2=O)cc1` (centres undefined), -3.6%.
In the case of `CC(=O)N1N=C2CC(C)(C)OCC2C1c1ccccc1` (centres undefined), the displacement worked out at 12%.
As for `CC1(C)NN(c2ccccc2)C(=S)N1CN1CCOCC1`, the figure is 55.9%; as for `CCN(CC)c1ccc(/C=C2N=C(/C=C/c3ccccc3)OC/2=O)cc1`, -28%; as for `CC(C)C(=O)NC(c1ccc(N(C)C)cc1)c1c(O)ccc2ccccc12` (centres undefined), 6.4%.
As for `COc1ccc(C(=O)Nc2cccc(NC(=O)c3ccc(F)cc3)c2)cc1Br`, the figure is 2.2%; as for `Cc1ccc(-c2csc(N)c2C(=O)OC(C)C)cc1`, -1.9%.
As for `C=CCOc1ccc(/C=C2/C(=O)NC(=O)N(c3ccc(C)cc3)C2=O)cc1OCC`, the figure is -2.8%; as for `OCCCc1nc2ccccc2n1Cc1ccccc1`, 2.4%.
With `COc1ccc(-c2cc(C(F)(F)F)n3nc(C(=O)NCCN4CCOCC4)c(Cl)c3n2)cc1`, the displacement was -10.2%.
For the compound `CCOc1cc(/C=C2/SC(=S)N(C)C2=O)ccc1OC(=O)c1ccc(C)cc1`, the displacement was 62.3%.
With `CCOc1cccc(/C=C2/SC(=S)NC2=O)c1O`, the displacement was determined as 5.7%.
Next, `Cc1cc(C=C2C(=O)c3ccccc3C2=O)c(C)n1-c1ccc(N2CCOCC2)cc1`: 0.7%; `CSc1nc2sc3c(c2c(=O)[nH]1)CCCC3`: 6.2%; `O=C(COc1ccc(I)cc1)N/N=C/c1ccc(-c2ccc([N+](=O)[O-])cc2)o1`: 59%.
As for `O=C(c1cccc([N+](=O)[O-])c1)c1ccc2c(c1)C(=O)N(c1ccccc1C(=O)O)C2=O`, the figure is -2.7%; as for `CS(=O)(=O)N(Cc1ccc(C(=O)Nc2ccc(CC#N)cc2)cc1)c1ccccc1`, -7%.
Turning to `Oc1c(C=Nc2cccc3nsnc23)sc2ccccc12`, the displacement is -12.3%.
Consider `CCOc1ccc(N(CC(=O)Nc2cccc3cccnc23)S(=O)(=O)c2ccccc2)cc1`, for which the displacement was -39.5%.
In the case of `O=C(CN(c1ccc(Br)cc1)S(=O)(=O)c1ccccc1)NC1CC2CCC1C2` (centres undefined), the displacement was -0.2%.
Consider `COc1ccc(C(=O)/C=C/c2ccc(-c3ccc([N+](=O)[O-])cc3)o2)cc1`, for which the displacement turned out to be 133%.
As for `COCCCNc1ccc2c3c(nc(=O)n2C)-c2ccccc2C(=O)c13`, the displacement is 139%.
As for `COc1cccc(CN2CCN(C(=O)c3ccccc3OC)CC2)c1`, the figure is -15.8%.
Consider `COc1ccc(C(=O)Nc2ccc(Br)c(C)c2)c(OC)c1`, for which the displacement was determined as 14.5%.
Turning to `Cc1cc(C)cc(N2C(=O)NC(=O)/C(=C\c3ccsc3)C2=O)c1`, the displacement was -7.8%.
Turning to `COc1cc(/C=C/C(=O)c2ccc(C)cc2)cc(OC)c1OC`, the displacement is 1.6%.
For `Cc1cc(C)c(C(=O)/C(=C/c2ccc(I)cc2)c2ccccc2)c(=O)[nH]1`, the displacement was determined as -1.1%.
As to `Cc1cc(/C=C2\NC(=O)NC2=O)c(C)n1-c1ccc(N(C)C)cc1`, the displacement is 3.4%.
Next, `Cc1ccc(-c2ccc(C=C3C(=O)NC(=O)NC3=O)o2)c(Br)c1`: -9.6%; `COc1ccc(C(=O)N=Nc2c(O)[nH]c3c(C)cc([N+](=O)[O-])cc23)cc1`: 115%; `CC1(C)Cc2ccccc2C(/C(=N\O)C(=O)c2ccccc2)=N1`: 13.1%.
Next, `COc1cc(CNc2ccc(Br)cc2C)cc(OC)c1OC`: 13.2%; `Cc1ccc(C(=O)Nc2ccccc2C(=O)NC(Cc2c[nH]c3ccccc23)C(=O)O)cc1` (centres undefined): 7.1%; `Cc1ccccc1CNC(=O)CN(c1ccc(Oc2ccccc2)cc1)S(C)(=O)=O`: 7.2%.
As for `COc1cc(C(=S)N2CCOCC2)cc(OC)c1OC(=O)c1cccc([N+](=O)[O-])c1`, the figure is 70.4%.
Take `Cc1cccc(NC(=O)c2ccccc2NC(=O)c2cccs2)c1C`: the displacement was 9.5%.
As for `O=c1/c(=C/c2cn(Cc3ccc(F)cc3)c3ccccc23)sc2nc3ccccc3n12`, the figure is 2.3%; as for `CCSc1nnc2c(n1)OC(c1ccc(C(=O)O)cc1)Nc1ccccc1-2` (centres undefined), 9.9%; as for `COC(=O)c1c(N)sc(C)c1-c1ccc(C)cc1C`, -10.6%.
Next, `O=C1NC(=Nc2cccnc2)S/C1=C\c1ccc(Br)cc1`: 12.1%.
As for `CC1=C(C(=O)OC2CCCC2)C(c2ccc(Cl)cc2)NC(=O)N1` (centres undefined), the displacement is 7.3%.
Regarding `COc1ccc(/C=C2\C=C(c3ccc(Cl)cc3)OC2=O)cc1OC`, the displacement came to 147%.
Next, `O=C(CSc1nc(-c2ccccc2)c(-c2ccccc2)o1)Nc1nccs1`: 106%.
Next, `Nc1cccc2c1C(=O)c1c(N)cccc1C2=O`: -4.2%; `O=C(COc1ccc(Cl)cc1Cl)OCc1ccccc1`: -9.2%.
